Results from the supplement of paper PMC3334620.
Whole data set: some 33,000 sequences, median “E-score (-0.5 to 0.5)” near -0.013, cut for the highest 2% near 0.3. The list comes from a sample in which the highest values are over-represented; it also holds similar and randomly drawn sequences.

target: T1, Msn1 (UniProt P22148); assay: PBM E-score (8-mer binding enrichment) (E-score (-0.5 to 0.5)); higher = stronger / more preferred TF binding; conditions: protein concentration: 200 nM; construct: GST-full length
T1 sequence: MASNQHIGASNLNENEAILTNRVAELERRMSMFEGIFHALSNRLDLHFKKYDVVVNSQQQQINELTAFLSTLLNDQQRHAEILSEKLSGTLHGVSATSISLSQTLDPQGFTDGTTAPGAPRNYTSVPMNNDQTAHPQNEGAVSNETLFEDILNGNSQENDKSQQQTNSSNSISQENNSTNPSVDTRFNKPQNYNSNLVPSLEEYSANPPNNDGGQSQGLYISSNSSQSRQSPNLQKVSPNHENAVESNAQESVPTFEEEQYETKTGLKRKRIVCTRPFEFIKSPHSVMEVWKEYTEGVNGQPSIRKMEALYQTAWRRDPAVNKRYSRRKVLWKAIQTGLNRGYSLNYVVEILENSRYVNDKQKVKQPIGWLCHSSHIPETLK
Method in brief: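 Yeast transcription factors carrying a GST tag, as full-length proteins or DNA-binding domains, were produced by PURExpress in vitro transcription/translation. About 100-200 nM protein was applied to universal all-10-mer Agilent arrays, double-stranded by primer extension on fresh or once-stripped slides. Bound protein was detected with fluorescent anti-GST, and scans were normalised with masliner. The Universal PBM Analysis Suite gave each ungapped eight-base word, pooled with its reverse complement, an E-score, a modified Wilcoxon-Mann-Whitney statistic.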

In order of rising “PBM E-score” value:
1. CCAGATTC  -0.389
2. CTTCCACC  -0.298
3. GCGGCTCC  -0.285
4. CGCCAGCG  -0.278
5. AGCGAACG  -0.274
6. GGCAGCGA  -0.245
7. CAGCACTG  -0.226
8. CGGTATCC  -0.224
9. CGGTTAGA  -0.22
10. AATTCATC  -0.22
11. CCACCACA  -0.214
12. AACTTGAG  -0.212
13. GAGGAGCA  -0.184
14. GAGCCTTA  -0.168
15. GGCGGCCA  -0.161
16. ACTCGACC  -0.143
17. CTACATTC  -0.121
18. AAGAGGGT  -0.12
19. GCAAATGC  -0.113
20. AGCTCACA  -0.111
21. CCACATTA  -0.107
22. GGGTCCAA  -0.104
23. ATCCGGGA  -0.0993
24. GCCTTCGC  -0.098
25. GTTAAGAA  -0.0961
26. GAGTCCAA  -0.0901
27. CACCTTCG  -0.0896
28. AGGAATTC  -0.0844
29. ACCGATTC  -0.0811
30. ACCGAATG  -0.0786
31. CTCACCCA  -0.0776
32. ATCTTTGG  -0.0763
33. ATCGCAAC  -0.0713
34. AACGAGCT  -0.0712
35. ACGCAAGC  -0.0684
36. AGGTCCAC  -0.067
37. AAAAAGTG  -0.0627
38. GATAGACC  -0.0609
39. GCACATTA  -0.0601
40. CTCCGGGA  -0.0499
41. AACGCTAA  -0.0499
42. ACACCTAC  -0.04
43. GAGGATCC  -0.0362
44. AGATTGTG  -0.0281
45. CCAAATGC  -0.0167
46. GCAAATGA  -0.0127
47. AGATCGCT  -0.0127
48. GCTCAACA  -0.0111
49. AAACATTG  -0.00791
50. AGGTCCAA  -0.00743
51. CTACATTA  0.00564
52. GGATTGGA  0.0131
53. AGTTTTTC  0.0155
54. ACACATTA  0.0185
55. ACTAGCTG  0.0299
56. TATTTTGA  0.033
57. CGAAACCG  0.0338
58. CTCTTGTA  0.035
59. CCAAATGA  0.05
60. ATGGGTAA  0.0578
61. ACATACTC  0.0584
62. CCTAGACA  0.0613
63. GATCCGGA  0.0679
64. AGGTCCAG  0.0683
65. AGTTATTA  0.0736
66. GTTTAGCA  0.0757
67. AAAAATGC  0.0785
68. CGATTGTA  0.088
69. AGATTGTA  0.091
70. CTCCGGAA  0.0926
71. AACTTGAA  0.101
72. AACTTGTA  0.107
73. ACACATTC  0.11
74. TCCTTAGA  0.117
75. CACAATCC  0.119
76. GCGCGATA  0.119
77. TATGGGGA  0.123
78. AACTTGTG  0.132
79. CAAAATGG  0.133
80. AAAAATGA  0.143
81. CTTCGGGA  0.15
82. CGATTGAC  0.151
83. ACTAATCA  0.152
84. CACTTGTA  0.157
85. CAACTATG  0.161
86. ATTTGTAG  0.162
87. ATGCGTGA  0.167
88. CTTTGTAA  0.168
89. AGCTTGTC  0.168
90. ATTTGTAA  0.169
91. CCAAATGG  0.169
92. AAACATGT  0.17
93. ACACATTG  0.171
94. AAAATGGG  0.182
95. CCTTGTAC  0.183
96. CTGTCCAC  0.184
97. ACAATGGG  0.196
98. CCCTTGTC  0.204
99. AGACATGC  0.21
100. CGCTTGTA  0.211
101. GCTAGACA  0.212
102. ATCCGGAA  0.215
103. ACAAAGGT  0.218
104. CGACATGC  0.218
105. CTCCGGAC  0.224
106. AGACATGA  0.226
107. AAGTCCAG  0.244
108. ACAAACGT  0.244
109. ATCTTGTC  0.246
110. AATAGACA  0.259
111. ACAAATCC  0.265
112. ACAAATCA  0.266
113. ATAGTTTG  0.274
114. GTACATTA  0.278
115. CTGTCCAA  0.287
116. ATCCGGAC  0.297
117. ACAAATGC  0.304
118. ACAAATCT  0.308
119. AAAAATGG  0.311
120. ACAAATGA  0.317
121. AACTTGAT  0.321
122. CTTTGTAC  0.322
123. GATAGACA  0.331
124. TCTAGACA  0.332
125. CGACATTC  0.332
126. AAAAATGT  0.335
127. GTCCGGGA  0.336
128. CTCTTGTC  0.339
129. ACAAATGG  0.345
130. CGCTTGTC  0.345
131. CGATTGTC  0.348
132. GTCCGGAA  0.368
133. AGATTGTC  0.369
134. CGACATTA  0.386
135. GTGTCCAA  0.389
136. AACTTGTC  0.391
137. AGACATTG  0.402
138. GTCCGGAC  0.406
139. CACTTGTC  0.408
140. AGACATTA  0.429
141. AGACATTC  0.445
142. ATGTCCAC  0.446
143. ACAAATGT  0.446
144. ATGTCCAG  0.457
145. ATTTGTAC  0.46
146. ATGTCCAA  0.485
147. GGACATTA  0.489
